The values below come from PubChem BioAssay (EPA / NIEHS).

Each structure is given as a SMILES string. Inconclusive results are not listed. Active and inactive are the calls of the source. How the source made its calls, unless noted: active means hit-call score of the fitted dose curve at least 0.9, where 1 is the maximum; inconclusive means response in the unintended direction; inactive means score below 0.9.

Assay [1] has as its system Thyroperoxidase (TPO), gene 54314. The experiment in a line: CCTE_Simmons_AUR_rTPO: CCTE's Amplex UltraRed Assay for Thyroperoxidase (TPO) Inhibition, Simmons Lab (AID 2283662).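 On AC50: potency for loss of signal meaning inhibition of peroxidase activity.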 An outline of the steps: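 Rat thyroid microsomes (5 ug protein) with 25 uM Amplex UltraRed and 300 uM H2O2 in 200 mM phosphate buffer, 30 min at 37C in dark; fluorescence 544/590 nm. Eight concentrations, 5 nM–87.5 uM final, 0.5% DMSO, triplicate biological replicates.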

Assay [2] can be described thus: CCTE_Simmons_CellTiterGLO_HEK293T: Viability Assessment in CCTE's Assays for Thyroperoxidase (TPO) Inhibition, Simmons Lab (AID 2283665).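 On AC50: cells exposed to compound for 24 h before readout; actives reduce ATP signal below DMSO vehicle meaning cytotoxicity.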 An outline of the steps:
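Luciferase-coupled ATP content after 24 h exposure gives viability; 8-point series from 5 nM to 87.5 uM final in 0.5% DMSO. Human HEK293T cells, 1% FBS medium, three biological replicates, dichlone positive control.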

Assay [3] in a line: STM_H9_OrnCyssISnorm_ratio: Stemina devTOX quickPredict H9 human embryonic stem cell (hESC)-based Assay for Ornithine (ORN):Cystine (CYSS) Ratio (AID 2283714). An outline of the steps: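 Ratio of internal-standard-normalized ornithine to cystine, measured by UPLC-HRMS in spent media from the last 24 h. H9 cells kept pluripotent, dosed 72 h with daily media and compound renewal; DMSO 0.1% serves as baseline.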

Assay [4] is described as follows: CEETOX_H295R_MTT_cell_viability: Viability Assessment in the CeeTox HT-H295R MTT Assay (AID 2283718; active means hit-call score of the fitted dose curve at least 0.9, where 1 is the maximum; inactive means score below 0.9;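 on AC50: curve fitted both ways so AC50 may mark viability loss or gain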). An outline of the steps: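 MTT reduction (0.5 mg/ml, 4 h at 37 C; absorbance at 570 and 650 nm) gave viability as background-corrected percent change versus controls. H295R cells had 48 h forskolin (10 uM) prestimulation, then 48 h chemical exposure at 0.1% DMSO.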

A short description of assay [5]: Tanguay_ZF_120hpf_JAW_legacy: (Legacy) Oregon State University Tanguay Lab 120 Hour Post-fertilization zebrafish Assay for Jaw Malformation (AID 2283638). An outline of the steps:
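Static waterborne exposure of dechorionated wild-type (Tropical 5D) zebrafish from 6 to 120 hpf at 28C, 0.64% DMSO vehicle; 5uM trimethyltin chloride served as positive control. Jaw morphology recorded as binary at 120 hpf.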

The nature of assay [6]: Tanguay_ZF_120hpf_OTIC_legacy: (Legacy) Oregon State University Tanguay Lab 120 Hour Post-fertilization zebrafish Assay for Otic Vesicle Malformation (AID 2283639). An outline of the steps:
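Binary scoring of otic vesicle defects at 120 hpf in zebrafish (Tropical 5D) held under static exposure at 28C, sealed and shaded, with final DMSO 0.64%. Embryos dying by 24 or 120 hpf excluded; fitted positively against DMSO.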

A short description of assay [7]: Tanguay_ZF_120hpf_PE_legacy: (Legacy) Oregon State University Tanguay Lab 120 Hour Post-fertilization zebrafish Assay for Pericardial Edema (AID 2283640). The procedure, abridged: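 Read-out is the presence or absence of pericardial edema at 120 hpf under brightfield, with gain of signal fitted against DMSO controls. Larvae (5D wild-type) were statically exposed at 28C with 0.64% final DMSO.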

A short description of assay [8]: Tanguay_ZF_120hpf_SOMI_legacy: (Legacy) Oregon State University Tanguay Lab 120 Hour Post-fertilization zebrafish Assay for Somite Malformation (AID 2283647). An outline of the steps: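 5D WT zebrafish; chorion removed 4 hpf; 1 embryo/well from 6 hpf; static exposure to 120 hpf, 28C, 0.64% DMSO final. Endpoint: somite malformation, binary, brightfield. Mortality excluded.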

Assay [9] is described as follows: Tanguay_ZF_120hpf_PFIN_legacy: (Legacy) Oregon State University Tanguay Lab 120 Hour Post-fertilization zebrafish Assay for Pectoral Fin Malformation (AID 2283648).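 Further: each larva judged yes or no for fin defect by brightfield with dead larvae skipped.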 The procedure, abridged: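 Pectoral fin malformation was recorded as a binary endpoint at 120 hpf in wild-type Tropical 5D larvae, which had been dechorionated and exposed statically from 6 hpf at 28C in 0.64% DMSO. Dead embryos were excluded.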

Assay [10] is described as follows: Tanguay_ZF_120hpf_CFIN_legacy: (Legacy) Oregon State University Tanguay Lab 120 Hour Post-fertilization zebrafish Assay for Caudal Fin Malformation (AID 2283649). The procedure, abridged:
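Embryos were collected from Tropical 5D wild-type adults and dechorionated at 4 hpf. At 6 hpf each was exposed, one per well, at 0.64% DMSO and 28C. At 120 hpf fin morphology was scored; dead embryos were excluded.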

The nature of assay [11]: Tanguay_ZF_120hpf_PIG_legacy: (Legacy) Oregon State University Tanguay Lab 120 Hour Post-fertilization zebrafish Assay for Pigmentation Malformation (AID 2283650). An outline of the steps: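 Pigment malformation recorded as a binary call at 120 hpf in zebrafish (Tropical 5D) exposed singly from 6 hpf after pronase dechorionation. Static, sealed, 28C exposure, 0.64% DMSO; mortality excludes scoring; positive-direction fit against DMSO.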

A short description of assay [12]: Tanguay_ZF_120hpf_CIRC_legacy: (Legacy) Oregon State University Tanguay Lab 120 Hour Post-fertilization zebrafish Assay for Circulatory Malformation (AID 2283651). The procedure, abridged:
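Binary circulatory malformation call at 120 hpf by brightfield imaging of zebrafish larvae; chorion removed at 4 hpf, static exposure from 6 hpf in sealed dark plates at 28C, final DMSO 0.64%; non-mortality endpoints skipped if embryo died.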

A short description of assay [13]: Tanguay_ZF_120hpf_SWIM_legacy: (Legacy) Oregon State University Tanguay Lab 120 Hour Post-fertilization zebrafish Assay for Swim Bladder Malformation (AID 2283654).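 Further: swim bladder malformation in each larva scored yes or no under brightfield.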 An outline of the steps: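 Scoring is binary for swim bladder defects at 120 hpf, by brightfield inspection of zebrafish larvae. Embryos were exposed singly from 6 hpf after pronase dechorionation, at 28C with 0.64% DMSO; mortality excluded scoring.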

The nature of assay [14]: Tanguay_ZF_120hpf_TRUN_legacy: (Legacy) Oregon State University Tanguay Lab 120 Hour Post-fertilization zebrafish Assay for Truncated Body (AID 2283655). The procedure, abridged:
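5D wild-type larvae; pronase dechorionation; static exposure 6→120 hpf, 28C; DMSO 0.64% final; 5uM trimethyltin chloride positive control. Readout: presence/absence of truncated body, analyzed relative to DMSO.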

Assay [15] can be described thus: Tanguay_ZF_120hpf_NC_legacy: (Legacy) Oregon State University Tanguay Lab 120 Hour Post-fertilization zebrafish Assay for Notochord and Tail Malformation (AID 2283656). The procedure, abridged:
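Binary scoring of notochord distortion by brightfield microscopy; embryos dying were not scored. Wild-type Tropical 5D embryos, chorion removed, exposed singly and statically from 6 to 120 hpf, 28C, sealed, 0.64% DMSO.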

Assay [16] can be described thus: Tanguay_ZF_120hpf_TR_legacy: (Legacy) Oregon State University Tanguay Lab 120 Hour Post-fertilization zebrafish Assay for Touch Response (AID 2283667). An outline of the steps:
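Binary touch-response endpoint in larvae at 120 hpf after static waterborne exposure from embryo stage (28°C, 0.64% DMSO vehicle, 5 uM trimethyltin chloride as positive control); embryos dead at 24 or 120 hpf excluded; fitted as gain versus DMSO.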

Assay [17] can be described thus: Tanguay_ZF_120hpf_ActivityScore_legacy: (Legacy) Oregon State University Tanguay Lab 120 Hour Post-fertilization zebrafish Assay Score for Activity (AID 2283742). An outline of the steps:
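Binary scoring of mortality and morphology by brightfield at 24 and 120 hpf, summarised into one activity score from 18 components relative to DMSO. Wild-type Tropical 5D zebrafish, chorion removed at 4 hpf, static exposure 6–120 hpf, 28 °C.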

Assay [18] is described as follows: STM_H9_OrnithineISnorm_perc: Stemina devTOX quickPredict H9 human embryonic stem cell (hESC)-based Assay for Ornithine (ORN) Metabolite Biomarker, Normalized (AID 2283712; active means hit-call score of the fitted dose curve at least 0.9, where 1 is the maximum; inactive means score below 0.9;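 further: ornithine released into spent medium during last day measured by mass spectrometry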). An outline of the steps:
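Ornithine in spent medium from the last 24 h of a 72 h exposure, deproteinised and quantified by UPLC-HRMS against an isotope-labelled internal standard, expressed relative to 0.1% DMSO. Pluripotent H9 cells; compound refreshed every 24 h.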

A short description of assay [19]: STM_H9_CystineISnorm_perc: Stemina devTOX quickPredict H9 human embryonic stem cell (hESC)-based Assay for Cystine (CYSS) Metabolite Biomarker, Normalized (AID 2283713; active means hit-call score of the fitted dose curve at least 0.9, where 1 is the maximum; inactive means score below 0.9). The procedure, abridged: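 Cystine in spent media from the last 24 h of a 72 h H9 hESC exposure (daily re-dosing), measured by UPLC-HRMS. Values normalized to isotopic internal standard, then to 0.1% DMSO; viability via CellTiter-Fluor.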

The nature of assay [20]: Tanguay_ZF_120hpf_BRAI_legacy: (Legacy) Oregon State University Tanguay Lab 120 Hour Post-fertilization zebrafish Assay for Brain Malformation (AID 2283641). An outline of the steps: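 Brain malformation in Tropical 5D zebrafish was recorded as a binary endpoint after static compound exposure from early development to 120 hpf at 28C. Activity was analysed against DMSO as negative control.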

For the compound `CN(C)c1ccc2nc3ccc(=[N+](C)C)cc-3sc2c1`, the AC50 was 34 µM (active) in assay [1], 13.7 µM (active) in assay [2] and 2.34 µM (active) in assay [3]. In addition, the result in assay [4] was inactive.
Turning to `CCOC(=O)C1=NN(c2ccc(Cl)cc2Cl)C(C)(C(=O)OCC)C1` (stereo not drawn), the outcome in assay [4] was inactive.
Take `CCCCCCOc1ccc(N)cc1`: the AC50 in assay [1] was 0.494 µM (active).
Turning to `CC(C)(C)NC(=O)[C@H]1CC[C@H]2[C@@H]3CC[C@H]4NC(=O)C=C[C@]4(C)[C@H]3CC[C@]12C`, in [4], the compound was called inactive.
Consider `CCCC=C(C=O)CC`, for which the compound was classed as inactive in assay [4].
`C=CC(=O)OCCCCCCOC(=O)C=C`: the compound was classed as inactive in assay [4].
Consider `Nc1ccc(C(=O)O)cc1`, for which the call in assay [5], in assay [6], in [7], in assay [8], in assay [9] and in assay [10] was inactive. The compound was classed as inactive in assay [11], in assay [12], in [13], in assay [14], in assay [15] and in assay [16]. In addition, in [17], the compound was called inactive. Besides, the AC50 in assay [1] is 3.19 µM (active).
`CC1=NN(c2ccc(S(=O)(=O)O)cc2)C(=O)C1N=Nc1ccccc1` (stereo not drawn): the compound was called inactive in assay [1] and in assay [2].
Consider `COC(=O)c1ccccc1C`, for which the compound was classed as inactive in assay [1] and in assay [2].
Consider `c1ccc(Nc2cccc3ccccc23)cc1`, for which the figures for the AC50 in assay [1] and in assay [2] were 5.32 µM (active) and 28.4 µM (active), respectively.
Take `COc1ccc(C(=O)/C(Br)=C\C(=O)O)cc1`: the AC50 in assay [4] is 76.4 µM (active).
On to `C=C[C@@]1(C)CC(=O)[C@]2(O)[C@@]3(C)[C@@H](O)CCC(C)(C)[C@@H]3[C@H](O)[C@H](OC(C)=O)[C@@]2(C)O1`, for which the result in assay [4] was inactive.
In the case of `CC1(C)[C@@H]2CC[C@@]1(C)C(=O)C2`, the result in assay [18] and in assay [19] was inactive.
For the compound `N#Cc1ccc(C2CCCc3cncn32)cc1` (stereo not drawn), the call in assay [4] was inactive.
For the compound `C1CNCCN1`, the outcome in assay [5], in [6], in assay [7], in assay [20], in [8] and in [9] was inactive. Moreover, the compound was called inactive in assay [10], in assay [11], in [12], in assay [13], in assay [14] and in assay [15]. Also, the compound was classed as inactive in assay [16] and in assay [17].
`O=S(=O)(O)c1ccc(N=Nc2c(O)ccc3ccccc23)cc1`: in assay [1], the compound was called inactive. Further, the AC50 in [2] is 18.1 µM (active).
As for `COc1ccc(-c2coc3cc(O)cc(O)c3c2=O)cc1`, the AC50 in assay [1] was 21.4 µM (active); in assay [2], 86.5 µM (active). Also, in assay [4], the result was inactive.
